L major viab = Leishmania major promastigote growth inhibition; AID 1063; hit rate 9% among 200,000; Leishmania major promastigotes, resazurin fluorescence viability; inhibition, % at 10 µM; in the data active = inhibition above about 50%;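 also: promastigotes grown with compound for 44 hours at 28 °C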
WT yeast gro inh = growth inhibition of WT yeast, mitochondrial fusion screen; AID 1362; inhibition, % at 10 µM; hit rate 2.1% among 190,000; mitochondrial fusion phenotypic screen, WT strain; in the data active = inhibition above about 58%; tested in S. cerevisiae
CHOP inh = blocks CHOP induction under ER stress; CHO-K1 CHOP-promoter luciferase, tunicamycin-induced, 15-18 h; hit rate 3.8% among 220,000; inhibition, % at 10 µM;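 active = compounds that reduced the stress-induced luciferase reporter signal by more than about 70% of percent inhibition, limit read from the data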
RAM inhibit = inhibitors of the yeast RAM network; S. cerevisiae dse1pr::URA3 reporter, 5-FOA growth OD615, 2 d; analog-sensitive cbk1-as2 kinase mutant strain; inhibition, % at 50 µM; hit rate 1.8% among 190,000; AID 868;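 active = inhibition above a set limit, 3 SD over mean compound inhibition, cut at about 8.4% in these data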;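 also: inhibition rescues growth on 5-FOA so higher OD means more RAM inhibition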
Hits are given with their value; - = inactive; . = not tested or not shown. Only some compounds are listed: those with a hit (about 13% of all), similar ones and a draw of the others.

SMILES	L major viab	WT yeast gro inh	CHOP inh	RAM inhibit
COc1cccc2cc(C(C)N(CCCN3CCOCC3)C(=S)Nc3ccccc3C)oc12 (centres undefined)	-	-	-	-
COc1ccc(NC(=O)c2nn(C)c(=O)c3ccccc23)cc1S(=O)(=O)Nc1ccccc1Cl	60.3	-	-	-
Cc1oc2cc3oc(=O)c4c(c3cc2c1C)CCC4	-	-	-	-
CCCSc1nc2c(cnn2-c2ccc(F)cc2)c(=O)[nH]1	-	-	79	-
CC(=O)N(C)c1ccc(OCC(O)Cn2c(C)nc3ccccc32)cc1 (centres undefined)	-	-	-	-
CC1CCN(S(=O)(=O)N2CCC(C(=O)NCc3cccnc3)CC2)CC1	.	.	-	.
C=C(C)CNC(=S)Nc1cccc(N)n1	-	-	-	-
CCC(C)NCCOCCOc1ccccc1-c1ccccc1 (centres undefined)	85.4	-	-	-
CN(C)/C=C/c1oc2ccc(O)cc2c1[N+](=O)[O-]	-	-	-	-
O=C1CC(=O)N(CCNc2ncc(C(F)(F)F)cc2Cl)C(=O)N1	-	-	-	-
Cc1cc(=O)n(-c2ccc(C(=O)O)cc2)[nH]1	-	-	-	-
CCn1c(SCc2ccccc2)nnc1-c1cccnc1	-	-	-	-
O=C(C[n+]1cccc2ccccc21)c1ccccc1	-	-	-	-
Nc1cccc(CN2CCCC2)c1	-	-	-	-
CCN(CC)S(=O)(=O)c1cc(C(=O)NCCN2CCOCC2)ccc1Cl	-	-	-	-
CN1CCC(Oc2ccc(Sc3ccccc3)cc2)CC1	100.1	-	-	-
C/C(N)=C(/C#N)C(=O)COC(=O)c1oc2ccccc2c1COC(C)C	-	-	-	-
COc1ccc(N(CC(=O)Nc2nccs2)S(=O)(=O)c2c(C)[nH]c(=O)[nH]c2=O)cc1	-	-	-	-
S=C(Nc1ccccc1)Nc1ccc(Cl)cc1Cl	-	-	-	-
CCC(C)Nc1nc(Cl)nc(NCCOc2ccccc2)n1 (centres undefined)	79.7	-	-	-
O=C(Nc1ccc(Br)cc1)C1OCCc2ccccc21 (centres undefined)	.	.	-	.
OCCCCCN=c1cc(-c2ccccc2)oc2ccc(Cl)cc12	95	-	-	-
O=S(=O)(Cc1ccc(Cl)cc1)N1CCN(Cc2ccc3c(c2)OCO3)CC1	.	.	-	.
c1ccc(CCn2nnnc2C(c2cccnc2)N2CCN(c3ccccc3)CC2)cc1 (centres undefined)	97	-	-	-
CCCc1cc(C(N)=O)c(NC(=O)c2ccoc2C)s1	-	-	-	-
SMILES	L major viab	WT yeast gro inh	CHOP inh	RAM inhibit
COc1ccc(N(C(C)C(=O)N2CCC(Cc3ccccc3)CC2)S(C)(=O)=O)cc1 (centres undefined)	-	-	-	-
Cc1ccc(C)c2[nH]c(=O)c(CN(CCCN(C)C)C(=O)NCc3ccccc3)cc12	.	-	-	-
Cc1ccc(S(=O)(=O)N2CCC(C(=O)NCCc3ccccc3)CC2)cc1	-	-	-	-
CCC1(C)Cc2ccccc2-c2nc3n(c(=O)c21)CCCCC3 (centres undefined)	-	-	81	-
Cc1cc(-c2sccc2C)nc(-n2cccc2)n1	-	68	-	-
Cc1ccccc1/C=C/c1nc2ccccc2c(=O)[nH]1	.	.	-	.
C/C(=N\NC(=O)c1ccc(COc2ccccc2)cc1)c1ccncc1	-	-	-	-
CCn1c2ccccc2c2nnc(SCC(=O)NC3CCS(=O)(=O)C3)nc21 (centres undefined)	-	-	-	-
CCOC(=O)N1CCC(N2CCCC(CO)(Cc3ccccc3C)C2)CC1 (centres undefined)	88	-	-	-
COc1ccc(-c2noc(-c3ccccc3F)n2)cc1	-	-	-	-
Cc1ccc2nc(N(CCN(C)C)C(=O)/C=C/c3cccs3)sc2c1	83	-	-	-
CCOC(=O)C1(CCOc2ccccc2)CCN(Cc2ccc(-n3cccn3)cc2)CC1	90	-	-	-
Cn1c(=O)c2c(SCC(=O)N3CCCc4ccccc43)nc(CC(C)(C)C)nc2n(C)c1=O	52	-	84	-
O/N=C/c1ccccc1OCc1ccc(Cl)cc1	-	-	76	-
Cc1[nH]nc2c1C(c1cc(Br)cs1)C(C#N)=C(N)O2 (centres undefined)	99	-	-	-
CCn1c(CSCc2ccc(F)cc2)nnc1SCC(=O)N1CCN(c2ccccc2)CC1	63	-	-	-
Cc1ccc(NC(=O)N2CCCC2)cc1Cl	94.7	-	-	-
CN(C)CCCN(C(=O)c1cccs1)c1nc(-c2ccccc2)cs1	100	-	-	-
CC(NC(=O)CSc1ccccc1C(=O)O)C1CC2CCC1C2 (centres undefined)	-	-	-	-
CCNc1nc(NCC)nc(SCCOc2ccc(C)cc2)n1	-	88	-	-
Cc1c(Cl)cccc1NC(=O)CCN1CCCCC1	-	-	-	-
CC(C)c1ccc(NC(=O)C(=O)C2C(=O)Nc3ccccc32)cc1 (centres undefined)	-	-	74.4	-
CN(C(=O)c1cc2ccccc2oc1=O)C1(C)CCS(=O)(=O)C1 (centres undefined)	-	-	-	-
Cn1cc(CN2CCCC(CO)(Cc3ccccc3)C2)cn1 (centres undefined)	76.8	-	-	-
O=C(NC(=S)NCCN1CCOCC1)c1ccc(Cl)cc1	-	-	-	-
SMILES	L major viab	WT yeast gro inh	CHOP inh	RAM inhibit
COc1ccc(C(=O)c2ccc(Br)cc2)cc1	-	-	76	-
CCc1ccc(/C=C/C(=O)c2c(C)cc(C)[nH]c2=O)cc1	59	-	-	-
Oc1ccc(Br)cc1/C=N/Nc1nc(N2CCCCC2)nc(N2CCOCC2)n1	91	-	-	-
N#CCCN(Cc1ccccc1)C(=S)Nc1ccccc1	52.0	-	-	-
CC(=O)Nc1cccc(CNCc2cccc(NC(C)=O)c2)c1	-	-	-	-
O=C1C=CC(=O)N1c1ccc(O)cc1	.	.	-	.
CCOC(=O)c1c(NC(C)=O)sc2c(OC)c(Br)ccc12	-	.	-	-
COC(=O)c1ccc(-n2nnnc2SCC(=O)Nc2ccccc2C(=O)OC)cc1	-	-	-	-
Cc1cc(C)n(-c2nc3ccccc3c(=O)n2OCC(=O)Nc2c(C)cccc2C)n1	-	-	-	-
Cc1cc(C)c2ccc(Cl)cc2n1	.	.	-	.
Cc1ccc(C(O)CSc2nnc(-c3ccc4ccccc4c3)n2C)cc1 (centres undefined)	.	.	-	.
N=c1c2c(-c3ccccc3)c(-c3ccccc3)n(Cc3ccccc3)c2ncn1CCO	100	-	-	-
CCOc1cccc2cc(-c3csc(NC(=O)CCC(=O)NCCCN4CCC(C)CC4)n3)c(=O)oc12	62	-	-	-
Nc1ccc(N(c2ccccc2)c2ccc(N)cc2)cc1	100	-	-	-
COc1cccc(/C=N/NC(=O)c2ccc([N+](=O)[O-])cc2Cl)c1O	99	-	70	-

Screens from PubChem BioAssay.
